Experimental data: PubChem BioAssay AID1159580 (chemical genetic matrix, 2015)
In all, about 5,500 compounds went through this assay and about 2,000 (36%) were called active. Inconclusive results (about 18%) are left out. No stated cut-off is given here; in the data, active means normalized growth mostly below about 0.91 (no sharp cut-off); inconclusive means no clear call, values can overlap the other calls; inactive means mostly above about 0.92. The list shows a part of the results.

Assay: chemical genetic growth profiling, strain panel (AID 1159580);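 further: tested at 20 µM; growth read once vehicle control cultures reached saturation at 30 °C; 1 = growth at the plate median or of vehicle wells; lower values mean less growth of the strain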
Conditions: growth OD

Measured: normalized growth

COc1cc(C(=O)O)c(O)c2c1OCO2
inactive: S. cerevisiae deletion strains, locus YAL013W, strain DEP1, hits give low values 1.01 | S. cerevisiae deletion strains, locus YBR021W, strain FUR4, hits give low values 0.999 | S. cerevisiae deletion strains, locus YBR229C, strain ROT2, hits give low values 0.999 | S. cerevisiae deletion strains, locus YCL029C, strain bik1, hits give low values 0.995 | S. cerevisiae deletion strains, locus YDL035C, strain GPR1, hits give low values 1.02 | S. cerevisiae deletion strains, locus YDL074C, strain BRE1, hits give low values 1.05 | S. cerevisiae deletion strains, locus YDL101C, strain DUN1, hits give low values 1.01 | S. cerevisiae deletion strains, locus YDL134C, strain PPH21, hits give low values 1.01 | S. cerevisiae deletion strains, locus YDL185W, strain tfp1, hits give low values 1 | S. cerevisiae deletion strains, locus YDL192W, strain arf1, hits give low values 1 | S. cerevisiae deletion strains, locus YDR101C, strain arx1, hits give low values 0.989 | S. cerevisiae deletion strains, locus YDR150W, strain NUM1, hits give low values 1.01 | S. cerevisiae deletion strains, locus YDR162C, strain NBP2, hits give low values 1.02 | S. cerevisiae deletion strains, locus YDR318W, strain mcm21, hits give low values 1 | S. cerevisiae deletion strains, locus YDR388W, hits give low values 1 | S. cerevisiae deletion strains, locus YDR502C, strain sam2, hits give low values 0.999 | S. cerevisiae deletion strains, locus YEL061C, strain CIN8, hits give low values 1 | S. cerevisiae deletion strains, locus YER110C, hits give low values 1 | S. cerevisiae deletion strains, locus YER155C, strain BEM2, hits give low values 1 | S. cerevisiae deletion strains, locus YER167W, strain BCK2, hits give low values 1.01 | S. cerevisiae deletion strains, locus YGL078C, strain dbp3, hits give low values 1.01 | S. cerevisiae deletion strains, locus YGL086W, strain mad1, hits give low values 1 | S. cerevisiae deletion strains, locus YGL248W, strain PDE1, hits give low values 1.01 | S. cerevisiae deletion strains, locus YGR078C, strain PAC10, hits give low values 1.03 | S. cerevisiae deletion strains, locus YGR135W, strain pre9, hits give low values 0.996 | S. cerevisiae deletion strains, locus YGR229C, strain SMI1, hits give low values 1.02 | S. cerevisiae deletion strains, locus YGR252W, strain gcn5, hits give low values 1.02 | S. cerevisiae deletion strains, locus YHR030C, strain SLT2, hits give low values 1.01 | S. cerevisiae deletion strains, locus YHR079C, strain IRE1 (second series), hits give low values 1 | S. cerevisiae deletion strains, locus YHR094C, strain hxt1, hits give low values 1 | S. cerevisiae deletion strains, locus YHR129C, strain ARP1, hits give low values 1.01 | S. cerevisiae deletion strains, locus YHR200W, strain rpn10, hits give low values 1.01 | S. cerevisiae deletion strains, locus YIL066C, strain RNR3, hits give low values 1.02 | S. cerevisiae deletion strains, locus YIL073C, strain SPO22, hits give low values 1.02 | S. cerevisiae deletion strains, locus YIL125W, strain kgd1, hits give low values 1 | S. cerevisiae deletion strains, locus YIR030C, strain dcg1, hits give low values 1 | S. cerevisiae deletion strains, locus YJL095W, strain BCK1, hits give low values 1.01 | S. cerevisiae deletion strains, locus YJL134W, strain LCB3, hits give low values 1 | S. cerevisiae deletion strains, locus YJL168C, strain set2, hits give low values 1 | S. cerevisiae deletion strains, locus YJL187C, strain SWE1 (second series), hits give low values 1.01 | S. cerevisiae deletion strains, locus YJR043C, strain POL32, hits give low values 1.02 | S. cerevisiae deletion strains, locus YJR075W, strain HOC1, hits give low values 1 | S. cerevisiae deletion strains, locus YKL009W, strain mrt4, hits give low values 1.01 | S. cerevisiae deletion strains, locus YKL068W, hits give low values 1.01 | S. cerevisiae deletion strains, locus YKL085W, strain MDH1 (second series), hits give low values 1 | S. cerevisiae deletion strains, locus YKL085W, strain MDH1, hits give low values 1 | S. cerevisiae deletion strains, locus YKL190W, strain CNB1, hits give low values 1.01 | S. cerevisiae deletion strains, locus YKR001C, strain vps1, hits give low values 1.01 | S. cerevisiae deletion strains, locus YLR039C, strain RIC1, hits give low values 1.04 | S. cerevisiae deletion strains, locus YLR058C, strain SHM2, hits give low values 1.01 | S. cerevisiae deletion strains, locus YLR102C, strain apc9, hits give low values 1 | S. cerevisiae deletion strains, locus YLR262C, strain YPT6, hits give low values 1.03 | S. cerevisiae deletion strains, locus YLR268W, strain sec22, hits give low values 1 | S. cerevisiae deletion strains, locus YLR330W, strain CHS5, hits give low values 1.01 | S. cerevisiae deletion strains, locus YLR342W, strain FKS1 (second series), hits give low values 1.01 | S. cerevisiae deletion strains, locus YLR371W, strain rom2, hits give low values 1.02 | S. cerevisiae deletion strains, locus YLR418C, strain cdc73, hits give low values 1 | S. cerevisiae deletion strains, locus YML016C, strain PPZ1, hits give low values 1.01 | S. cerevisiae deletion strains, locus YML032C, strain rad52, hits give low values 1.02 | S. cerevisiae deletion strains, locus YML124C, strain tub3, hits give low values 0.998 | S. cerevisiae deletion strains, locus YMR078C, strain ctf18, hits give low values 1 | S. cerevisiae deletion strains, locus YMR223W, strain ubp8, hits give low values 1.01 | S. cerevisiae deletion strains, locus YMR263W, strain SAP30, hits give low values 1.02 | S. cerevisiae deletion strains, locus YMR307W, strain GAS1, hits give low values 0.961 | S. cerevisiae deletion strains, locus YNL067W, strain RPL9B, hits give low values 1.01 | S. cerevisiae deletion strains, locus YNL128W, strain TEP1, hits give low values 1.02 | S. cerevisiae deletion strains, locus YNL153C, strain GIM3, hits give low values 1.02 | S. cerevisiae deletion strains, locus YNL233W, strain BNI4, hits give low values 1.01 | S. cerevisiae deletion strains, locus YNL250W, strain rad50, hits give low values 1.01 | S. cerevisiae deletion strains, locus YNL271C, strain bni1, hits give low values 1.01 | S. cerevisiae deletion strains, locus YNL298W, strain CLA4, hits give low values 1.01 | S. cerevisiae deletion strains, locus YNL307C, strain MCK1, hits give low values 1.01 | S. cerevisiae deletion strains, locus YNL322C, strain KRE1, hits give low values 1.01 | S. cerevisiae deletion strains, locus YNR052C, strain pop2, hits give low values 1.01 | S. cerevisiae deletion strains, locus YOL006C, strain TOP1, hits give low values 0.995 | S. cerevisiae deletion strains, locus YOL012C, strain htz1 1.11 | S. cerevisiae deletion strains, locus YOL147C, strain pex11, hits give low values 0.998 | S. cerevisiae deletion strains, locus YOR061W, strain CKA2, hits give low values 1.01 | S. cerevisiae deletion strains, locus YOR069W, strain VPS5, hits give low values 1.01 | S. cerevisiae deletion strains, locus YOR136W, strain idh2, hits give low values 1 | S. cerevisiae deletion strains, locus YOR144C, strain elg1, hits give low values 0.997 | S. cerevisiae deletion strains, locus YOR184W, strain ser1, hits give low values 1.01 | S. cerevisiae deletion strains, locus YOR316C, strain cot1, hits give low values 1.01 | S. cerevisiae deletion strains, locus YPL055C, strain LGE1, hits give low values 1.04 | S. cerevisiae deletion strains, locus YPL241C, strain CIN2, hits give low values 1.01 | S. cerevisiae deletion strains, locus YPR119W, strain clb2, hits give low values 0.997 | S. cerevisiae deletion strains, locus YPR141C, strain kar3, hits give low values 1.01 | S. cerevisiae deletion strains, locus YPR163C, strain tif3, hits give low values 1 | S. cerevisiae deletion strains, locus YPR167C, strain met16, hits give low values 1.01 | S. cerevisiae deletion strains, strain wtn01, hits give low values 0.982 | S. cerevisiae strains, strain wild type, hits give low values 1.02
